Inconclusive results are not listed. Calls of active or inactive are those of the source. Rule for the calls, unless noted: active = hit-call score of the fitted dose curve at least 0.9, where 1 is the maximum; inactive = score below 0.9.
Legend:
[1] = ATG_TAL_CIS: Attagene CIS-FACTORIAL HepG2 Assay for human TAL Basal Promoter (AID 2282966); details: HepG2 Attagene cis-factorial TAL promoter reporter; actives raise or lower the signal;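 note: background control endpoint measuring basal TAL promoter reporter mRNA not a specific factor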
Procedure, shortened: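 In this cell-based multiplex, HepG2 liver cells bearing cis-promoter reporter constructs are dosed for 24 hours. Total RNA is reverse-transcribed and amplified, labelled fragments are sized by capillary electrophoresis, and signal changes are fitted bidirectionally versus DMSO.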

[2] = ATG_TGFb_CIS: Attagene CIS-FACTORIAL HepG2 Assay for human Transforming Growth Factor (TGF) (AID 2282967); details: HepG2 Attagene CIS TGFb reporter, mRNA transcription; actives raise or lower the signal
Procedure, shortened: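 Liver HepG2 line, cis-factorial reporter panel, 24 h dosing. Quantitation: RT-PCR products labeled with 6-FAM, cut with HpaI, resolved by capillary electrophoresis; DMSO-referenced bidirectional analysis.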

[3] = ATG_VDRE_CIS: Attagene CIS-FACTORIAL HepG2 Assay for human Vitamin D Receptor Element (VDRE) (AID 2282968); details: HepG2 VDRE cis-reporter transcription, actives raise or lower the signal
Procedure, shortened: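 RT-PCR/CE readout of reporter mRNA; HepG2, transient transfection, 24 h dosing; DMSO baseline; bidirectional analysis.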

[4] = biological target: Nuclear receptor subfamily 1 group I member 3 (Homo sapiens) (UniProt Q14994); assay: ATG_CAR_TRANS: Attagene TRANS-FACTORIAL HepG2 Assay for human Constitutive Androstane Receptor (CAR) (AID 2282969; active = hit-call score of the fitted dose curve at least 0.9, where 1 is the maximum;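 note: activators raise reporter mRNA above DMSO so AC50 marks induction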); details: HepG2 Attagene TRANS-FACTORIAL CAR reporter
Chain of Nuclear receptor subfamily 1 group I member 3 (Homo sapiens) (Q14994 whole entry, looked up, the tested form may be a part): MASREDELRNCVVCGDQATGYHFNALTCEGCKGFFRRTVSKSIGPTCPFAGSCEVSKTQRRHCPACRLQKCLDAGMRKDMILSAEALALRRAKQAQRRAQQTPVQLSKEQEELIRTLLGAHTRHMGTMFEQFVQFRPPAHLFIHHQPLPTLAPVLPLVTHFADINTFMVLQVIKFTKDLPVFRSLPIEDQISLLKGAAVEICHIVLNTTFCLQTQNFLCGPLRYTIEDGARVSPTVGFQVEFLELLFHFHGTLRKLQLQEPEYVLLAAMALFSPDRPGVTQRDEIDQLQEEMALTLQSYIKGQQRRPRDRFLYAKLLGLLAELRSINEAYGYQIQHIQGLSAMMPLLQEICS
Procedure, shortened: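 HepG2 cells transiently transfected with multiplexed GAL4-UAS reporter units expressing chimeric NR-Gal4 proteins; compound exposure 24 h. Reporter mRNA measured by RT-PCR, 6-FAM labelling, HpaI digestion and capillary electrophoresis; gain-of-signal fitted against DMSO baseline.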

[5] = biological target: X-box-binding protein 1 (Homo sapiens) (UniProt P17861); assay: ATG_Xbp1_CIS: Attagene CIS-FACTORIAL HepG2 Assay for human X-box Binding Protein 1 (XBP1) (AID 2282972); details: HepG2 XBP1 cis-element reporter, Attagene multiplex; actives raise or lower the signal
Chain of X-box-binding protein 1 (Homo sapiens) (P17861 whole entry, looked up): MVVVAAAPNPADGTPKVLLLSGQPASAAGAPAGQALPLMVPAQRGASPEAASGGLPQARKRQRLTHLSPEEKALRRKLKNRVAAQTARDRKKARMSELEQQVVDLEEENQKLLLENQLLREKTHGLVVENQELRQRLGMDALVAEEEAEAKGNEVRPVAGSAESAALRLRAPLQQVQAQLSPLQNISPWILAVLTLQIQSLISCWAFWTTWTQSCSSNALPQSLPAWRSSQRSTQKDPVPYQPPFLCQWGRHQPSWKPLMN
Procedure, shortened: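 After a 24-hour chemical exposure of HepG2 cells carrying cis-regulated reporters, reporter mRNA levels are assessed. Quantification uses RT-PCR, 6-FAM labelling and capillary electrophoresis. Gain- or loss-of-signal is fitted against DMSO.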

[6] = biological target: Estrogen receptor (Homo sapiens) (UniProt P03372); assay: ATG_ERa_TRANS: Attagene TRANS-FACTORIAL HepG2 Assay for human Estrogen Receptor alpha (ERa) (AID 2282970; active = hit-call score of the fitted dose curve at least 0.9, where 1 is the maximum); details: HepG2 Attagene TRANS ERa GAL4 reporter, mRNA
Chain of Estrogen receptor (Homo sapiens) (P03372 whole entry, looked up, the tested form may be a part): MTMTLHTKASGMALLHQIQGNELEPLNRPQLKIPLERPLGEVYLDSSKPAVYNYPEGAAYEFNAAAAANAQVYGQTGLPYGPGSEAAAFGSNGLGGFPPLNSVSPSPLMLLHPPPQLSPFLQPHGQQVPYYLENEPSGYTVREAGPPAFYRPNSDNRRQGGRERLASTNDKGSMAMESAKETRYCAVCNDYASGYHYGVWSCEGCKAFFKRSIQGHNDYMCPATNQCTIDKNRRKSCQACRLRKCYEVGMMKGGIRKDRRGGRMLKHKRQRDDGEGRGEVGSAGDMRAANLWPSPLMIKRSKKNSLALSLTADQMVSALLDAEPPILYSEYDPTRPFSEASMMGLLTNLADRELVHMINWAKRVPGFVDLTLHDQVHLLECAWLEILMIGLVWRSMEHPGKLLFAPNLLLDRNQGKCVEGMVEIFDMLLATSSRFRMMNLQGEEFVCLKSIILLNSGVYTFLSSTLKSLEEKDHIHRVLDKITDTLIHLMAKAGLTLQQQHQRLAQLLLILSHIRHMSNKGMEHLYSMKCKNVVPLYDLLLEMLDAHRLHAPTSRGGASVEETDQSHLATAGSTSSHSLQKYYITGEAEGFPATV
Procedure, shortened: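 After 24 h of compound treatment, RNA from HepG2 cells bearing transfected GAL4-UAS reporter constructs is converted to cDNA, amplified and fluorescently labelled. Capillary electrophoresis resolves the ERa-linked reporter; DMSO serves as negative control.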

[7] = biological target: Steroid hormone receptor ERR1 (Homo sapiens) (UniProt P11474); assay: ATG_ERRa_TRANS: Attagene TRANS-FACTORIAL HepG2 Assay for human Estrogen-Related Receptor alpha (ERRa) (AID 2282971; active = hit-call score of the fitted dose curve at least 0.9, where 1 is the maximum); details: HepG2 Attagene TRANS reporter, ERRa transactivation
Chain of Steroid hormone receptor ERR1 (Homo sapiens) (P11474 whole entry, looked up, the tested form may be a part): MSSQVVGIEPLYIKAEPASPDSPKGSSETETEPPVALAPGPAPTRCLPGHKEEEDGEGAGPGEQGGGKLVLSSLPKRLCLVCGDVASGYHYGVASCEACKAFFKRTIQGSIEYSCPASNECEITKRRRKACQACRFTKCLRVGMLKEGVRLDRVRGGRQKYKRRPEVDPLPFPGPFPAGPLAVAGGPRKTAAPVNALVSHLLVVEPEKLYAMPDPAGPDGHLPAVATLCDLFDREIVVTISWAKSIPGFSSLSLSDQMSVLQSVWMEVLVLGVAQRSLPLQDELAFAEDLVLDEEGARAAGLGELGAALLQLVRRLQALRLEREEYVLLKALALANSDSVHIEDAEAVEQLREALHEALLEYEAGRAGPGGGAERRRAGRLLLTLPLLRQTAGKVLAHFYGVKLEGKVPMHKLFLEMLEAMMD
Procedure, shortened: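 Transfected HepG2, 24 h dosing, ERRa-Gal4 chimera driving GAL4-UAS reporter. Readout: reporter mRNA via RT-PCR plus capillary electrophoresis (fluorescence). Positive direction vs DMSO control.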

[8] = biological target: Estrogen-related receptor gamma (Homo sapiens) (UniProt P62508); assay: ATG_ERRg_TRANS: Attagene TRANS-FACTORIAL HepG2 Assay for human Estrogen-Related Receptor gamma (ERRg) (AID 2282977; active = hit-call score of the fitted dose curve at least 0.9, where 1 is the maximum;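 note: hits increase reporter signal over DMSO so potencies reflect activators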); details: HepG2 Attagene TRANS reporter, ERRg transactivation
Chain of Estrogen-related receptor gamma (Homo sapiens) (P62508 whole entry, looked up, the tested form may be a part): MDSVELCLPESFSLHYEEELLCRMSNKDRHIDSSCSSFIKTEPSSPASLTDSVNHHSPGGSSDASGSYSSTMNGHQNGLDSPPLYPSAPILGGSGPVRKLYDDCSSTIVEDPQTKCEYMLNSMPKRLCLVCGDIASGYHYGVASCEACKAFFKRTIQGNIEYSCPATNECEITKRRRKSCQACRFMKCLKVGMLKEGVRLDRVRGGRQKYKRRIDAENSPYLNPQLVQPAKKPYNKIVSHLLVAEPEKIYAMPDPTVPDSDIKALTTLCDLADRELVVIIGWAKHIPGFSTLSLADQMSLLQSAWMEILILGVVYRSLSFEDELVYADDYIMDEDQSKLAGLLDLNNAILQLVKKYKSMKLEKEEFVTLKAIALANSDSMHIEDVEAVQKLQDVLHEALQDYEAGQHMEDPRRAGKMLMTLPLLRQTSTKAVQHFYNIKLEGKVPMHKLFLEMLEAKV
Procedure, shortened: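 Transfect HepG2 with multiple GAL4-UAS reporter transcription units; dose chemicals 24 h; isolate RNA, reverse-transcribe with oligo(dT), PCR-amplify, label with 6-FAM, digest with HpaI; size fragments by capillary electrophoresis. DMSO serves as negative control.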

[9] = ATG_GAL4_TRANS: Attagene TRANS-FACTORIAL HepG2 Assay for GAL4 (Internal Marker) (AID 2282976; active = hit-call score of the fitted dose curve at least 0.9, where 1 is the maximum); details: HepG2 Attagene TRANS GAL4 internal marker reporter
Procedure, shortened: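 RT-PCR/capillary electrophoresis readout of reporter mRNA. HepG2, transient MRTU transfection (GAL4-UAS reporters), 24 h compound exposure. Background-control endpoint, positive direction vs DMSO baseline.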

[10] = ATG_M_19_TRANS: Attagene TRANS-FACTORIAL HepG2 Assay for M19 Transcription Factor (Internal Marker) (AID 2282974; active = hit-call score of the fitted dose curve at least 0.9, where 1 is the maximum); details: HepG2 Attagene TRANS-FACTORIAL M19 internal marker reporter
Procedure, shortened: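 Cells: human HepG2, transiently transfected with multiplexed reporter transcription units. Exposure: 24 h. Detection: RT-PCR of reporter mRNA with capillary electrophoresis. Analysis: gain-of-signal vs DMSO.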

Measured: AC50

O=C(OC[C@H]1O[C@@H](OC(=O)c2cc(O)c(O)c(OC(=O)c3cc(O)c(O)c(O)c3)c2)[C@H](OC(=O)c2cc(O)c(O)c(OC(=O)c3cc(O)c(O)c(O)c3)c2)[C@@H](OC(=O)c2cc(O)c(O)c(OC(=O)c3cc(O)c(O)c(O)c3)c2)[C@@H]1OC(=O)c1cc(O)c(O)c(OC(=O)c2cc(O)c(O)c(O)c2)c1)c1cc(O)c(O)c(OC(=O)c2cc(O)c(O)c(O)c2)c1
inactive: [1] | [2] | [3] | [4] | [5]

CC[C@H]1CC[C@H](NCc2cc3c(cc2OC)[C@H]2C[C@H]2C(=O)N3C)[C@H](c2ccccc2)N1
inactive: [1] | [2] | [6] | [7] | [8]
active: [3] 33.2 µM | [5] 96.6 µM

CCNc1ccccc1
inactive: [1] | [2] | [3] | [4] | [5] | [9]

C=CC(=C)CCC=C(C)C
inactive: [1] | [2] | [3] | [4] | [6] | [5]

COC(=O)c1c(Cl)c(Cl)c(C(=O)OC)c(Cl)c1Cl
inactive: [1] | [2] | [3] | [6] | [7] | [5] | [10] | [9] | [8]

C1=CCCC=CCCC=CCC1
inactive: [1] | [2] | [3] | [4] | [5]

CCOC(=O)COc1ccc2c(c1)CC(NCC(O)c1cccc(Cl)c1)CC2 (stereo unspecified)
active: [6] 47.1 µM
inactive: [1] | [2] | [3] | [4] | [5] | [10] | [8]

C[C@](N)(Cc1ccc(O)c(O)c1)C(=O)O
inactive: [1] | [2] | [3] | [4] | [5]

CC(C)(O)c1coc(S(=O)(=O)NC(=O)Nc2c3c(cc4c2CCC4)CCC3)c1
inactive: [1] | [2] | [4] | [5] | [10] | [9]
active: [3] 44.5 µM

Cc1ccc(N)cc1O
inactive: [1] | [2] | [3] | [4] | [6] | [5]

O=C(O)CC(O)C(=O)O (stereo unspecified)
inactive: [1] | [2] | [3] | [4] | [5]

CC(=O)c1ccc2c(c1)[C@H](NC(=O)c1ccc(F)cc1)[C@@H](O)C(C)(C)O2
inactive: [1] | [2] | [3] | [4] | [5] | [9]

Cc1ccc(O)cc1
inactive: [1] | [2] | [3] | [4] | [5]

CCOC(=O)CC(CC(=O)OCC)(OC(C)=O)C(=O)OCC
inactive: [1] | [2] | [3] | [4] | [5] | [10]
